Assay outcomes: PubChem BioAssay, The Scripps Research Institute Molecular Screening Center
MITF primary: MITF inhibitors, primary screen, biochemical, AlphaScreen, human. Microphthalmia-associated transcription factor (Homo sapiens), O75030. AlphaScreen MITF homodimerization, bead proximity signal. inhibition, % at 2.6 µM. hit rate 0.91% among 650,000; in the data active = inhibition above about 50%;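 note: 0% = vehicle wells with protein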
FBW7 act: FBW7 E3 ligase activators, primary screen, biochemical, AlphaScreen, human; hit rate 0.13% among 650,000; F-box/WD repeat-containing protein 7 (Homo sapiens), Q969H0; AlphaScreen FBW7–phospho-cyclin E peptide binding, activator screen; AID 1259310, 2017; normalized activity (activation), % at 26.1 µM; in the data active = normalized activity above about 1.9%;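 note: purified mutant Fbw7 with reduced substrate affinity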
Target sequence (Q969H0 whole entry, looked up): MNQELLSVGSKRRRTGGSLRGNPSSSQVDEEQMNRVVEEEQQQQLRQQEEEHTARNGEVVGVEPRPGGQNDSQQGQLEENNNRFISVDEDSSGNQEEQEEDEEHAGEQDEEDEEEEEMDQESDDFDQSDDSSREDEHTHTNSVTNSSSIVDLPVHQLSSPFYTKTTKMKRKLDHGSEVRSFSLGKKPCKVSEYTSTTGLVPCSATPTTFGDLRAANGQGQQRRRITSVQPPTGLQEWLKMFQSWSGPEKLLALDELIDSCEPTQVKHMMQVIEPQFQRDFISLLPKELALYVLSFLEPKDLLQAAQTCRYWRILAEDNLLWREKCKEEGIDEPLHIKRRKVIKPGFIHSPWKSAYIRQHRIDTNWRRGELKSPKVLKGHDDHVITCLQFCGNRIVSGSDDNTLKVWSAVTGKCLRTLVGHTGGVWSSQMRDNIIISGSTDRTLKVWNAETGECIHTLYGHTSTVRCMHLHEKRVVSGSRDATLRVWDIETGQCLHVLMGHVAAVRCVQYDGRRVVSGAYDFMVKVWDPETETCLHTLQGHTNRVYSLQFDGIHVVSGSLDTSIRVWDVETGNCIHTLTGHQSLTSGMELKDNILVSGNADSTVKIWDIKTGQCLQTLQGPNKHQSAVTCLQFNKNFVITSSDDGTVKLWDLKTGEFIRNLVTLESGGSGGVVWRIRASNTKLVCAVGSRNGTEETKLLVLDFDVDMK
TEAD-YAP inh: TEAD-YAP interaction inhibition, primary screen, TEAD-YAP interaction inhibitor project, luminescence, HEK-TIYL cells; TEAD-Gal4/YAP UAS-luciferase luminescence; hit rate 1.4% among 640,000; inhibition, % at 9.12 µM; AID 1259422, 2018; in the data active = inhibition above about 32%;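 note: 0% = median of test compound wells and 100% = reference inhibitor wells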
GPR151 ag: activators of human GPR151, primary screen, cell-based, PathHunter beta-arrestin, luminescence; activation, % at 11.2 µM; G-protein coupled receptor 151 (Homo sapiens), Q8TDV0; PathHunter beta-arrestin GPR151 cells; hit rate 1% among 650,000; AID 1508602, 2020; in the data active = activation above about 4.9%;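 note: 0% = median of compound wells and 100% = cells with positive control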
* hit, by the source's call; ! = not confirmed by another sample. This is a sample that favours compounds with a hit; in the whole collection about 3.5% have one here.

SMILES	MITF primary	FBW7 act	TEAD-YAP inh	GPR151 ag
CC(C)N1CC=C(c2c[nH]c3ccccc23)CC1	4	0	37*	0
CC(C)n1ccc(C(=O)Nc2cc3ccccc3oc2=O)n1	-4	0	63*	-5
CCN1CCN(C(=O)COc2cccc(Br)c2)CC1	-8	0	-8	2
COc1ccc(N2C(=O)/C(=C/c3ccc(Br)o3)C(=O)NC2=S)cc1	60*	0	9	-1
CCCc1noc(CN2CCCCC2c2cccnc2)n1 (configuration not stated)	-1	0	-13	4
Cc1[nH]c2ccccc2c1CCN	3	2.1*	-6	2
COc1ccc(-n2c(/C=C/c3cccc(F)c3)nc3ccccc3c2=O)cc1	2	0	7	-1
CCOC(=O)C1C2NC(=S)N(c3c(C)cccc3C)C1(C)Oc1c(Cl)cc(Cl)cc12 (configuration not stated)	-1	0	-14	2
CN1CCN(Cc2cccc([N+](=O)[O-])c2)CC1	2	0	3	0
COc1ccc(O)c(CN2CCN(Cc3cccc(C)c3)CC2)c1	72*	0	-4	0
CCCCc1nc2ccccc2c(=O)n1-c1ccccc1O	12	0	11	-1
COc1cccc(C(c2c(O)[nH]c(=S)[nH]c2=O)N2CCOCC2)c1OC (configuration not stated)	9	0	-12	0
Cc1cc(N(C)C)cc(C)[n+]1OC(=O)N(c1ccccc1)c1ccccc1	-2	0	64*	0
CC[N+](CC)=c1scc(-c2ccc([N+](=O)[O-])cc2)s1	10	0	48*	1
Cc1[nH]c2c(C(C)C)cccc2c1CCN	46	0	91*	3
CCOC(=O)C1C2NC(=S)N(c3ccc(C)cc3)C1(C)Oc1ccc(OC)cc12 (configuration not stated)	43	-1	2	0
COc1cccc(Nc2cnn(C34CC5CC(CC(C5)C3C(=O)O)C4)c(=O)c2Cl)c1 (configuration not stated)	11	0	10	-2
O=[N+]([O-])c1ccc(NCCN2CCOCC2)c2ccncc12	-11	0	0	4
COc1ccc(N2C(=O)NC(=O)/C(=C/c3ccc(Br)o3)C2=O)cc1	73*	0	3	3
CN(C)/C=C(/C=[N+](C)C)n1cnc([N+](=O)[O-])n1	4	0	7	0
COc1cc(Br)c(CN2CCN(CCO)CC2)cc1OC	16	0	-5	-1
O=C1NC(=O)C(=Cc2ccc(-c3cc([N+](=O)[O-])ccc3O)o2)C(=O)N1	13	0	14	-1
CCOC(=O)C1C2NC(=S)N(c3cccc(Cl)c3)C1(C)Oc1c(Cl)cc(Cl)cc12 (configuration not stated)	-10	0	55*	-1
COc1ccc(-c2nn(CCC#N)cc2C(N)=O)cc1	10	0	5	-1
COc1ccc(F)c(CN2CCN(CC(C)(C)C)C(CCO)C2)c1 (configuration not stated)	-11	0	-5	-1
SMILES	MITF primary	FBW7 act	TEAD-YAP inh	GPR151 ag
CC(=O)c1ccc2[nH]cc(CC(C)N)c2c1 (configuration not stated)	-10	0	7	-1
CCCCOc1ccc(CN2CCN(CCO)CC2)cc1	4	0	-9	-1
Cc1ccc(N2CCN(Cc3ccccc3[N+](=O)[O-])CC2)cc1	6	0	-10	0
CN(N=O)c1ccc(O)c(O)c1	77*	0	2	1
Cc1cccc(N2CCN(C(=O)CCc3nc(C4=CCN(C)CC4)no3)CC2C)c1 (configuration not stated)	24	4.1*	13	0
O=C(Nc1ccc(Cl)cc1)OCCF	17	1	-36	-1
CC(=O)[O][Hg][c]1ccccc1	-4	0	98*	1
Fc1cnc(Nc2ccc(-n3cnc(N4CCOCC4)n3)cc2)cc1-c1cn[nH]c1 (tested in a mixture with another compound)	11	0	36*	0
CC[C@@]1(O)C(=O)OCc2c1cc1n(c2=O)Cc2cc3c(O)cccc3nc2-1	34	0	78*	-2
